Test results taken from PubChem BioAssay AID1159580 (chemical genetic matrix, 2015).
Among all 5,500 compounds or so, about 2,000 (36%) were called active. About 18% were inconclusive and are not listed. Rule as the data show it: active = normalized growth mostly below about 0.91 (no sharp cut-off); inconclusive = no clear call, values can overlap the other calls; inactive = mostly above about 0.92. The list shows a part of the results.

Assay: chemical genetic growth profiling, strain panel (AID 1159580);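 also: tested at 20 µM; growth read once vehicle control cultures reached saturation at 30 °C; 1 = growth at the plate median or of vehicle wells; lower values mean less growth of the strain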
Settings: S. cerevisiae deletion strains, growth OD

Measured: normalized growth

CNCC[C@@H](Oc1ccccc1)c1ccccc1
inactive: locus YAL021C, strain ccr4, stronger effect = lower value 0.976 | locus YAL026C, strain drs2, stronger effect = lower value 0.961 | locus YAL030W, strain snc1, stronger effect = lower value 0.947 | locus YBL061C, strain skt5, stronger effect = lower value 0.98 | locus YBR009C, strain hhf1, stronger effect = lower value 0.974 | locus YBR023C, strain chs3, stronger effect = lower value 0.979 | locus YBR171W, strain sec66, stronger effect = lower value 0.979 | locus YBR231C, strain swc5, stronger effect = lower value 0.984 | locus YBR279W, strain paf1, stronger effect = lower value 0.982 | locus YCL011C, strain gbp2, stronger effect = lower value 0.975 | locus YCL016C, strain dcc1, stronger effect = lower value 0.979 | locus YCL061C, strain MRC1, stronger effect = lower value 0.982 | locus YCL069W, strain vba3, stronger effect = lower value 0.978 | locus YCR088W, strain abp1, stronger effect = lower value 0.983 | locus YDL005C, strain med2, stronger effect = lower value 0.983 | locus YDL040C, strain nat1, stronger effect = lower value 0.988 | locus YDR001C, strain nth1, stronger effect = lower value 0.974 | locus YDR069C, strain doa4, stronger effect = lower value 0.965 | locus YDR137W, strain rgp1, stronger effect = lower value 1.02 | locus YDR159W, strain sac3, stronger effect = lower value 0.944 | locus YDR195W, strain ref2 0.972 | locus YDR297W, strain sur2, stronger effect = lower value 0.98 | locus YDR334W, strain swr1, stronger effect = lower value 0.951 | locus YDR335W, strain msn5, stronger effect = lower value 0.965 | locus YDR392W, strain spt3, stronger effect = lower value 0.975 | locus YEL003W, strain gim4, stronger effect = lower value 0.973 | locus YEL037C, strain rad23, stronger effect = lower value 0.988 | locus YEL061C, strain CIN8 (second series), stronger effect = lower value 0.988 | locus YER015W, strain faa2, stronger effect = lower value 0.961 | locus YER016W, strain bim1, stronger effect = lower value 0.978 | locus YER111C, strain swi4, stronger effect = lower value 0.981 | locus YER155C, strain BEM2 (second series), stronger effect = lower value 0.978 | locus YFR010W, strain ubp6, stronger effect = lower value 0.964 | locus YGL167C, strain pmr1, stronger effect = lower value 0.977 | locus YGL173C, strain kem1, stronger effect = lower value 0.954 | locus YGL227W, strain vid30, stronger effect = lower value 0.97 | locus YGL240W, strain doc1, stronger effect = lower value 0.96 | locus YGL253W, strain hxk2, stronger effect = lower value 0.984 | locus YHR013C, strain ard1, stronger effect = lower value 0.973 | locus YHR027C, strain rpn1, stronger effect = lower value 0.946 | locus YHR030C, strain SLT2, stronger effect = lower value 1.01 | locus YHR079C, strain IRE1, stronger effect = lower value 0.995 | locus YHR142W, strain chs7, stronger effect = lower value 0.973 | locus YJL092W, strain hpr5, stronger effect = lower value 0.984 | locus YJL095W, strain BCK1 (second series), stronger effect = lower value 0.971 | locus YJL095W, strain BCK1, stronger effect = lower value 0.996 | locus YJL115W, strain asf1, stronger effect = lower value 0.957 | locus YJL129C, strain trk1, stronger effect = lower value 0.99 | locus YJL154C, strain vps35, stronger effect = lower value 0.97 | locus YJL164C, strain tpk1, stronger effect = lower value 0.987 | locus YJL166W, strain qcr8, stronger effect = lower value 0.976 | locus YJL187C, strain SWE1, stronger effect = lower value 0.98 | locus YJR066W, strain TOR1, stronger effect = lower value 0.946 | locus YKL160W, strain elf1, stronger effect = lower value 0.989 | locus YKR026C, strain gcn3, stronger effect = lower value 0.977 | locus YKR091W, strain srl3, stronger effect = lower value 0.988 | locus YLL001W, strain dnm1, stronger effect = lower value 0.988 | locus YLL026W, stronger effect = lower value 0.97 | locus YLL041C, strain sdh2, stronger effect = lower value 0.968 | locus YLR027C, strain aat2, stronger effect = lower value 0.962 | locus YLR113W, strain HOG1, stronger effect = lower value 0.965 | locus YLR221C, strain rsa3, stronger effect = lower value 0.976 | locus YLR258W, strain gsy2, stronger effect = lower value 0.981 | locus YLR262C, strain YPT6 (second series), stronger effect = lower value 0.982 | locus YLR320W, strain mms22, stronger effect = lower value 0.989 | locus YLR342W, strain FKS1, stronger effect = lower value 0.976 | locus YLR357W, strain rsc2, stronger effect = lower value 1.01 | locus YLR370C, strain arc18, stronger effect = lower value 0.981 | locus YLR384C, strain iki3, stronger effect = lower value 0.972 | locus YML120C, strain ndi1, stronger effect = lower value 0.983 | locus YMR058W, strain fet3, stronger effect = lower value 0.981 | locus YMR125W, strain sto1, stronger effect = lower value 0.979 | locus YMR129W, stronger effect = lower value 0.991 | locus YMR205C, strain PFK2, stronger effect = lower value 0.958 | locus YMR231W, strain pep5, stronger effect = lower value 0.984 | locus YNL071W, strain lat1, stronger effect = lower value 0.993 | locus YNL183C, strain NPR1, stronger effect = lower value 0.958 | locus YNL209W, strain ssb2, stronger effect = lower value 0.948 | locus YNL248C, strain rpa49, stronger effect = lower value 0.974 | locus YNL322C, strain KRE1 (second series), stronger effect = lower value 0.978 | locus YNR049C, strain mso1, stronger effect = lower value 0.969 | locus YOR001W, strain rrp6, stronger effect = lower value 0.972 | locus YOR070C, strain gyp1, stronger effect = lower value 0.989 | locus YOR080W, strain dia2, stronger effect = lower value 0.973 | locus YOR083W, strain WHI5, stronger effect = lower value 0.981 | locus YOR106W, strain vam3, stronger effect = lower value 0.972 | locus YOR231W, strain MKK1, stronger effect = lower value 1.01 | locus YOR265W, strain rbl2, stronger effect = lower value 0.98 | locus YOR270C, strain vph1, stronger effect = lower value 1.01 | locus YOR290C, strain snf2, stronger effect = lower value 0.974 | locus YPL051W, strain arl3, stronger effect = lower value 0.994 | locus YPL078C, strain atp4, stronger effect = lower value 0.984 | locus YPL106C, strain sse1, stronger effect = lower value 0.924 | locus YPL240C, strain hsp82, stronger effect = lower value 0.976 | locus YPL256C, strain CLN2, stronger effect = lower value 0.992
